TPT1 inhibitor: C. albicans TPT1 enzyme inhibition; recombinant caTPT1, FP RNA substrate dephosphorylation; inhibition, % at 5 µM; hit rate 0.81% among 300,000; AID 1962;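 active = inhibition above the mean of all tested compounds plus 3 SD, set per screening campaign, cut at about 24% in these data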;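 note: plate controls were DMSO alone for no effect and ferristatin control at 100 nM for full effect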
HNF4A DNA FP: change in binding of human HNF4 alpha to DNA | P41235 | hit rate 0.3% among 360,000 | HNF4a-FITC DNA binding, fluorescence polarization, 1 h | AID 1224865 | activity change, % at 10 µM; in the data active = activity change above about 30%, passing the limit was not always enough
Target sequence (P41235 whole entry, looked up): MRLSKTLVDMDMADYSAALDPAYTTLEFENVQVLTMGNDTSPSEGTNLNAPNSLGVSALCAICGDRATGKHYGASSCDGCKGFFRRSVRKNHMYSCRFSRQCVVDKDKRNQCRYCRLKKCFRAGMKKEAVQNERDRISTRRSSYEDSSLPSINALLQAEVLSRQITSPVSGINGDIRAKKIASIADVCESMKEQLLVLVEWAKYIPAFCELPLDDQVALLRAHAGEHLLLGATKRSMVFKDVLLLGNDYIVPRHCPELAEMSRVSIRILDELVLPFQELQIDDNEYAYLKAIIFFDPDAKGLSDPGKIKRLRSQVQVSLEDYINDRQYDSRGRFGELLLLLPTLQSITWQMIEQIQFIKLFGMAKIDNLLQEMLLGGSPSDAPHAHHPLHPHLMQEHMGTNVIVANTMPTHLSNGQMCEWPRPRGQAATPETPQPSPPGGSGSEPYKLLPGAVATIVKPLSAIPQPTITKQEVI
Myeloid diff 2: promotes myeloid progenitor differentiation; ER-HoxA9 myeloid progenitors, lysozyme-GFP differentiation, flow cytometry; calls only at 10 µM; hit rate 1% among 360,000; AID 624256;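 active = normalized GFP-positive differentiation at or above the plate's own cutoff, the solvent-only control mean plus 3 SD; inconclusive = no clear call, values can overlap the other calls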;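 note: cells exposed to compound for four days before flow analysis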
Rpn11 block: inhibitors of human proteasome Rpn11. O00487. human 26S proteasome, Ub4-pepOG fluorescence polarization; 20S core pre-blocked with epoxomicin. inhibition, % at 20 µM. hit rate 0.59% among 360,000. AID 588493;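 active = inhibition at 20 µM, scaled to each plate's controls, above about 33%, limit read from the data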
Myeloid diff: myeloid differentiation induction; ER-HoxA9 myeloid progenitors, GFP/Mac1 double-positive flow; calls only; hit rate 2% among 2,300; shares compounds with Myeloid diff 2;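 active = share of green or green-and-red cells above 9 and 9% in run 1 or 4 and 3% in run 2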
GFP autofluor: counter-screen for myeloid differentiation promoters: compound fluorescence. shares compounds with Myeloid diff 2. ER-HoxA9 myeloid progenitors, no estrogen, GFP autofluorescence flow cytometry; vehicle wells 0%, positive control 100%. fluorescence response, % (no concentration beside the values). hit rate 7.4% among 2,300;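 active = over 5% cells positive for green fluorescent reporter, or over 2% positive for both it and APC stain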;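 note: range taken on the double positive population between DMSO and positive control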
* = called active by the depositor; i = inactive; ? = inconclusive; . = no result shown; + = active, no number. In the library only some 2.1% were active in any assay of this set; here they are far more common.

SMILES	TPT1 inhibitor	HNF4A DNA FP	Myeloid diff 2	Rpn11 block	Myeloid diff	GFP autofluor
COc1ccc(N2CCN(C(=O)c3ccc(NS(=O)(=O)c4cccc(F)c4)cc3)CC2)cc1	-1	-4	i	1	i	1
O=C(CSc1oc(-c2ccccc2)nc1S(=O)(=O)c1ccc(F)cc1)NCC1CCCO1 (stereo not given)	-4	6	i	4	i	0
COc1ccc(N2C(=O)CSC2c2ccc3c(c2)OCO3)cc1 (stereo not given)	0	1	i	1	.	.
C[C@H](CO)N1C[C@H](C)[C@@H](CN(C)S(C)(=O)=O)Oc2ccc(NC(=O)C3CC3)cc2C1=O	.	-1	i	1	.	.
O=C(Nc1cccc(S(=O)(=O)N2CCCCC2)c1)c1ccc2c(=O)n3c(nc2c1)CCCCC3	-1	-1	i	8	i	0
COc1ccc(-n2nnnc2SCC(=O)Nc2nnc(C)s2)cc1	-4	0	+	0	i	1
CCN(CC)C(=O)[C@H]1C[C@H](CC(=O)NC(C)(C)C)C(=O)N2CCc3c([nH]c4cc(-c5ccco5)ccc34)[C@]12C	.	9	+	8	i	0
CCOc1ccc(CNC(=O)CCn2c(=O)oc3ccccc32)cc1OC	-1	3	i	2	.	.
Cc1cc(-c2cc(-c3ccc(Cl)cc3)nc(N)c2C#N)co1	10	9	+	14	i	0
O=C(NCCc1ccccc1)C1CCCN1C(=O)Nc1ccccc1 (stereo not given)	-4	-6	i	6	.	.
O=C(O)c1ccc(Nc2ccc([N+](=O)[O-])c3nonc23)cc1	.	5	i	21	.	.
CCOC(=O)c1ccc(Nc2nc(C)nc3c2nnn3Cc2ccccc2)cc1	1	1	i	9	.	.
COC(=O)NNC(=O)COc1ccc2ccccc2c1Br	15	2	i	7	i	1
COc1cc(-c2ccc(N3C(c4ccsc4)=Cc4ccccc4C3CC(C)=O)cc2)cc(OC)c1OC (stereo not given)	.	-1	i	.	.	.
O=C1N=C(N2CCc3ccccc3C2)S/C1=C\c1cccc(O)c1	0	-3	i	7	.	.
CCOc1c(OC(C)=O)ccc(/C=C/c2ccc3cccc(OC(C)=O)c3n2)c1[N+](=O)[O-]	-1	-1	i	2	.	.
CCc1ccc(N=C2NC(=O)/C(=C/c3ccc(OCC(=O)O)c(OC)c3)S2)cc1	.	1	i	14	.	.
Cc1nn(C)c(C)c1NC(=O)CSc1nnc(C)n1-c1ccccc1	1	0	+	2	i	0
O=C(CSc1nc(-c2ccccc2Cl)ns1)Nc1ccc2c(c1)OCO2	1	-2	+	-9	i	0
CCOc1cc(C(=S)N2CCOCC2)ccc1OC(=O)/C=C/c1ccc(OC)c(OC)c1	-1	0	i	-7	i	0
Cc1cccc(N2CCN(S(=O)(=O)c3c(C)[nH]c(=O)[nH]c3=O)CC2)c1C	2	3	i	1	i	0
CCOC(=O)N1CCN(C(=O)COC(=O)c2ccc(Cl)nc2)CC1	.	0	i	-2	.	.
COc1ccc(CCc2nnc(CCC(=O)NCCc3ncccc3C)o2)cc1	-2	-1	i	0	.	.
Cc1cccc(NC(=O)CCc2nc3sc4c(c3c(=O)[nH]2)CCCC4)c1	-6	2	i	3	.	.
CCOc1ccc(S(=O)(=O)NCc2cccnc2)cc1NC(=O)c1ccccc1	.	-1	i	7	.	.
SMILES	TPT1 inhibitor	HNF4A DNA FP	Myeloid diff 2	Rpn11 block	Myeloid diff	GFP autofluor
CC(C)Oc1cccc(C(=O)C2CCCN(Cc3cnc(N4CCCC4)s3)C2)c1 (stereo not given)	-3	-7	i	0	.	.
Cc1cccc(C)c1N=Cc1c(O)n(-c2nccs2)c(=O)c2ccccc12	1	1	i	-30	.	.
C#CCOCCOCCOCCNc1nc(N2CCN(C(=O)CCCCCCCCCCNC(=O)[C@H]([C@@H](C)CC)n3cc(CCCCCN)nn3)CC2)nc(N2CCN(C(=O)CCCCCCCCCCNC(=O)[C@@H]([C@H](C)CC)n3cc(CCCCCN)nn3)CC2)n1	-2	.	.	.	.	.
Cc1noc(C)c1CSc1ncnc2ccccc12	0	4	i	-3	.	.
C[C@@H](NC(=O)[C@@H]1Cc2ccccc2CN1)C(=O)Nc1ccc2c(c1)OCO2	1	1	i	-10	.	.
COc1ccc(N2C(c3ccsc3)=Cc3cc4c(cc3C2c2c[nH]c3ccccc23)OCO4)cc1 (stereo not given)	.	0	+	.	i	2
Cc1ccc(S(=O)(=O)c2c[nH]c3cc4c(cc3c2=O)OCO4)cc1	4	.	.	.	.	.
O=C(Nc1ccc2c(c1)OCO2)C1CCN(S(=O)(=O)c2ccc3c(c2)OCCO3)CC1	0	-1	i	-8	i	0
COC(=O)C[C@H]1C=C[C@H](NC(=O)Cc2ccccc2)[C@@H](CO)O1	.	5	i	.	.	.
CN1C(C(=O)NCc2ccc(OC(F)(F)F)cc2)CC2Cn3c(nc4ccccc43)C21 (stereo not given)	2	2	i	0	.	.
CCOC(=O)/C(=N\Nc1ccc(C(C)=O)cc1)c1csc(Nc2ccccc2)n1	16	34	+	.	i	1
O=C(COC(=O)CNC(=O)c1ccc(Cl)c([N+](=O)[O-])c1)NCC1CCCO1 (stereo not given)	.	2	i	3	.	.
O=c1cc(-c2ccccc2Cl)oc2c(Br)ccc(O)c12	-1	-1	+	2	i	0
COC(=O)c1c(C(=O)OC)c(-c2cccc(C)c2)n2c1CS(=O)(=O)C2	-4	1	i	-3	.	.
COc1cccc(OC)c1C(=O)Nc1ccc2c(c1)Cc1ccccc1-2	-3	-3	i	-1	.	.
O=C(NCc1ccc(F)cc1)C(c1ccccc1)c1ccccc1	-1	1	i	3	.	.
C[C@]1(C(=O)NCCCNc2ncc(C(F)(F)F)cc2Cl)C=C[C@@H](Cc2ccccc2)N1C(=O)c1ccccc1	-2	4	i	3	i	0
Cc1cccc(Nc2nc(NCC3CCCO3)nc(N)c2[N+](=O)[O-])c1 (stereo not given)	-1	-1	+	5	i	0
FC(F)(F)c1cccc(NC(=S)N(CCCN2CCCC2)Cc2cccn2Cc2ccc(Cl)cc2)c1	-2	4	+	5	i	41*
Cc1cc(C)n2c(NC3CCCC3)c(-c3cc4ccccc4o3)nc2n1	.	11	i	.	i	2
O=C(CCNC(=O)c1ccccc1Cl)Nc1nc(-c2ccc3ccccc3c2)cs1	-1	-1	i	22	.	.
CCCC(=O)Nc1c(C(=O)OCC)[nH]c2ccccc12	-2	1	i	-1	.	.
CCc1ccc(CNC(=O)CCc2nnc(Cc3cccc(C(F)(F)F)c3)o2)nc1	4	1	+	4	i	0
Cc1cccc(NS(=O)(=O)c2cc3c(cc2C)n(C)c(=O)c(=O)n3C)c1	-4	-2	i	-4	.	.
CCS(=O)(=O)N1N=C(c2cccc(NS(C)(=O)=O)c2)CC1c1ccccc1 (stereo not given)	15	181	+	.	i	97*
Cc1ccc(S(=O)(=O)N(C)C[C@@H]2OCc3cn(nn3)CCCC(=O)N([C@@H](C)CO)C[C@H]2C)cc1	.	8	i	-1	i	0
Cc1ccc(-c2nsc(SCC(=O)Nc3ccc4c(c3)OCO4)n2)cc1	-4	3	i	-1	.	.

Screening data from PubChem.
